Compounds without any hit were thinned out: in the full panel of roughly 79,000, 15% have a hit. The source made the active and inactive calls. Cut-off read from the data, not from the text of the source: active = growth inhibition above about 70%; inactive = the rest.
Experiments:
[1] = NCI Yeast Anticancer Drug Screen. Data for the rad50 strain (AID 155);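 note: 0% = growth of vehicle-only cultures of the same strain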; conditions: S. cerevisiae rad50 strain growth inhibition, active compounds read high
Method in brief: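 Compounds were tested on a yeast strain with an engineered DNA damage repair alteration; the reported value is growth inhibition normalised to vehicle treatment.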

[2] = NCI Yeast Anticancer Drug Screen. Data for the mec2-1 strain (AID 157); conditions: S. cerevisiae mec2-1 strain, active compounds read high
Method in brief: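 Vehicle-treated cultures served as reference for growth inhibition of compound-exposed mec2-1 yeast.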

[3] = NCI Yeast Anticancer Drug Screen. Data for the sgs1 mgt1 strain (AID 161);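 note: 0% = growth of cultures given vehicle only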; conditions: S. cerevisiae sgs1 mgt1 strain, active compounds read high
Method in brief: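 Read-out: growth inhibition vs vehicle controls. Cells: mutant yeast strain deficient in DNA damage repair.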

[4] = NCI Yeast Anticancer Drug Screen. Data for the cln2 rad14 strain (AID 165);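 note: 0% = growth equal to vehicle treated cultures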; conditions: S. cerevisiae cln2 rad14 strain, active compounds read high
Method in brief: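 Each compound was tested on cln2 rad14 yeast. Inhibition of growth was calculated against vehicle-exposed controls.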

[5] = NCI Yeast Anticancer Drug Screen. Data for the bub3 strain (AID 167); conditions: S. cerevisiae bub3 mutant strain, active compounds read high
Method in brief: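 Growth of a checkpoint-deficient yeast mutant is measured after compound exposure. Values represent inhibition relative to vehicle.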

[6] = NCI Yeast Anticancer Drug Screen. Data for the mlh1 rad18 strain (AID 175); conditions: S. cerevisiae mlh1 rad18 strain growth inhibition, active compounds read high
Method in brief: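 Vehicle-treated cultures served as the reference for growth inhibition in a yeast strain carrying DNA damage repair alterations exposed to each compound.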

[7] = at 5.0 µM (retest, dose inferred, filed as 0.5)
[8] = at 50.0 µM (retest, dose inferred, filed as 5.0)

Measured: growth inhibition

CCCCCCCCCCCCCC/[N+]([O-])=C/c1ccc([N+](=O)[O-])o1
active: [3]; [8] 70% | [5]; at 50.0 µM 78% | [6]; [8] 79%
inactive: [1]; [7] 7% | [1]; [8] 18% | [1]; at 50.0 µM 50.1% | [2]; [7] 2% | [2]; [8] 10% | [2]; at 50.0 µM 45.3% | [3]; [7] 8% | [3]; at 50.0 µM 50.1% | [4]; [7] 8% | [4]; [8] 13% | [4]; at 50.0 µM 29.8% | [5]; [7] 0% | [5]; [8] 14% | [6]; [7] 8% | [6]; at 50.0 µM 54.2%

C1=C(C2=CCCc3ccccc32)c2ccccc2CC1
inactive: [1]; [7] -1% | [1]; [8] 36% | [1]; at 50.0 µM 30.4% | [2]; [7] -5% | [2]; [8] 27% | [2]; at 50.0 µM 34.5% | [3]; [7] -3% | [3]; [8] 50% | [3]; at 50.0 µM 31.9% | [4]; [7] -4% | [4]; [8] 59% | [4]; at 50.0 µM -45.8% | [5]; [7] -2% | [5]; [8] 34% | [5]; at 50.0 µM 5.5% | [6]; [7] -1% | [6]; [8] 43%
active: [6]; at 50.0 µM 74.9%

CC(=O)OC(C)(C)N=Nc1ccc(Br)cc1
active: [1]; [7] 86% | [1]; [8] 99% | [1]; at 50.0 µM 97.9% | [2]; [8] 99% | [2]; at 50.0 µM 98.1% | [3]; [8] 97% | [3]; at 50.0 µM 98.2% | [4]; [8] 94% | [4]; at 50.0 µM 97.3% | [5]; [7] 78% | [5]; [8] 99% | [5]; at 50.0 µM 97.2% | [6]; [8] 99% | [6]; at 50.0 µM 98.2%
inactive: [2]; [7] 31% | [3]; [7] 60% | [4]; [7] 51% | [6]; [7] 63%

c1ccc(C(CNCCN2CCCCCC2)C2CCCCC2)cc1 (stereo not given)
inactive: [1]; [7] 21% | [1]; [8] 12% | [2]; [7] 13% | [2]; [8] 22% | [2]; at 50.0 µM 44.6% | [3]; [7] 26% | [3]; [8] -9% | [4]; [7] 10% | [4]; [8] 16% | [5]; [7] 22% | [5]; [8] 20% | [5]; at 50.0 µM 66.5% | [6]; [7] 18% | [6]; [8] 23%
active: [1]; at 50.0 µM 82.5% | [3]; at 50.0 µM 89.8% | [4]; at 50.0 µM 74.7% | [6]; at 50.0 µM 87.2%

O=C(c1ccccc1)N1CCCCC1
inactive: [1]; [7] -1% | [1]; [8] 33% | [2]; [7] 0% | [2]; [8] 5% | [2]; at 50.0 µM -1.55% | [3]; [7] -2% | [3]; [8] 3% | [3]; at 50.0 µM 23.9% | [4]; [7] 2% | [4]; [8] 3% | [4]; at 50.0 µM 48% | [5]; [7] -2% | [5]; [8] 3% | [5]; at 50.0 µM 15.5% | [6]; [7] 0% | [6]; [8] 6% | [6]; at 50.0 µM 47%
active: [1]; at 50.0 µM 81.5%

CO/C(=N\N=C(/c1ccccc1)C(F)(F)F)c1ccncc1
inactive: [1]; [7] 44% | [1]; at 50.0 µM 45% | [2]; [7] 0% | [2]; [8] 58% | [2]; at 50.0 µM 62.6% | [3]; [7] 15% | [4]; [7] 25% | [4]; [8] 52% | [4]; at 50.0 µM 44.5% | [5]; [7] 2% | [6]; [7] 0% | [6]; [8] 66% | [6]; at 50.0 µM 65%
active: [1]; [8] 75% | [3]; [8] 76% | [3]; at 50.0 µM 71.8% | [5]; [8] 79% | [5]; at 50.0 µM 75.2%

CCOC(=O)C(NC(C)=O)[CH](c1ccc(OC)cc1)[Sn]([c]1ccccc1)([c]1ccccc1)[c]1ccccc1 (stereo not given)
active: [1]; [7] 99% | [1]; [8] 99% | [2]; [7] 99% | [2]; [8] 99% | [3]; [7] 99% | [3]; [8] 99% | [4]; [7] 98% | [4]; [8] 99% | [4]; at 50.0 µM 99% | [5]; [7] 99% | [5]; [8] 98% | [6]; [7] 99% | [6]; [8] 99% | [6]; at 50.0 µM 85.4%
inactive: [1]; at 50.0 µM 48.6% | [2]; at 50.0 µM 58.1% | [3]; at 50.0 µM 48.2% | [5]; at 50.0 µM 47.4%

Cc1ccc2cccc(N)c2c1
inactive: [1]; [7] 1% | [1]; [8] 2% | [1]; at 50.0 µM -12.4% | [2]; [7] 3% | [2]; [8] 9% | [2]; at 50.0 µM -2.2% | [3]; [7] 2% | [3]; [8] 4% | [3]; at 50.0 µM -21.8% | [4]; [7] 1% | [4]; [8] -9% | [4]; at 50.0 µM 46.4% | [5]; [7] 8% | [5]; [8] 12% | [5]; at 50.0 µM -5.15% | [6]; [7] 2% | [6]; [8] 8% | [6]; at 50.0 µM 44.9%

Cc1[nH]nc(C(=O)N/N=C/c2ccccc2Cl)c1N=NN(C)C
inactive: [1]; [7] 41% | [2]; [7] 50% | [3]; [7] 33% | [4]; [7] 5% | [5]; [7] 12%
active: [1]; [8] 91% | [1]; at 50.0 µM 92.5% | [2]; [8] 93% | [2]; at 50.0 µM 92.4% | [3]; [8] 94% | [3]; at 50.0 µM 91.9% | [4]; [8] 93% | [4]; at 50.0 µM 93.7% | [5]; [8] 88% | [5]; at 50.0 µM 89.7% | [6]; [7] 72% | [6]; [8] 94% | [6]; at 50.0 µM 95.3%

CSc1cc2c(cc1N)Cc1ccccc1-2
active: [1]; [8] 71% | [1]; at 50.0 µM 85.4% | [2]; [8] 88% | [2]; at 50.0 µM 90.8% | [3]; at 50.0 µM 97% | [4]; at 50.0 µM 88.7% | [5]; [8] 91% | [5]; at 50.0 µM 97.3% | [6]; [8] 89% | [6]; at 50.0 µM 97.3%
inactive: [1]; [7] 3% | [2]; [7] 8% | [3]; [7] 3% | [3]; [8] 30% | [4]; [7] 1% | [4]; [8] 50% | [5]; [7] -1% | [6]; [7] 6%

Source: PubChem BioAssay (NCI)
